Results published in PubChem BioAssay AID1159580 (chemical genetic matrix, 2015).
Hit rate of the full screen: of about 5,500 compounds, about 2,000 (36%) were called active. About 18% were inconclusive and are not listed. Cut-off read from the data, not from the text of the source: active = normalized growth mostly below about 0.91 (no sharp cut-off); inconclusive = no clear call, values can overlap the other calls; inactive = mostly above about 0.92. Some of the results follow.

Test: chemical genetic growth profiling, strain panel (AID 1159580);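 note: tested at 20 µM; growth read once vehicle control cultures reached saturation at 30 °C; 1 = growth at the plate median or of vehicle wells; lower values mean less growth of the strain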
Conditions: S. cerevisiae deletion strains, growth OD
[1] = locus YDL101C, strain DUN1, stronger effect = lower value
[2] = locus YHR030C, strain SLT2, stronger effect = lower value

Measured: normalized growth

Nc1nc(Sc2ccc(C(F)(F)F)cc2[N+](=O)[O-])n[nH]1
inactive: locus YAL013W, strain DEP1, stronger effect = lower value 0.988 | locus YBR229C, strain ROT2, stronger effect = lower value 0.998 | [1] 1.02 | locus YDR150W, strain NUM1, stronger effect = lower value 0.901 | locus YEL061C, strain CIN8, stronger effect = lower value 1.02 | locus YGR078C, strain PAC10, stronger effect = lower value 1.01 | [2] 1.03 | locus YHR087W, strain rtc3, stronger effect = lower value 0.988 | locus YJR043C, strain POL32, stronger effect = lower value 1.01 | locus YJR075W, strain HOC1, stronger effect = lower value 1.01 | locus YKL190W, strain CNB1, stronger effect = lower value 1 | locus YLR039C, strain RIC1, stronger effect = lower value 1.07 | locus YLR058C, strain SHM2 (second series), stronger effect = lower value 1.01 | locus YLR085C, strain ARP6, stronger effect = lower value 1.16 | locus YLR262C, strain YPT6, stronger effect = lower value 1.03 | locus YML094W, strain GIM5, stronger effect = lower value 0.995 | locus YMR219W, strain ESC1, stronger effect = lower value 1 | locus YMR263W, strain SAP30, stronger effect = lower value 1.01 | locus YMR307W, strain GAS1, stronger effect = lower value 1.24 | locus YNL153C, strain GIM3, stronger effect = lower value 1.01 | locus YNL298W, strain CLA4 (second series), stronger effect = lower value 1.01 | locus YNL322C, strain KRE1, stronger effect = lower value 1 | locus YNR030W, strain Alg12, stronger effect = lower value 0.999 | locus YOL006C, strain TOP1, stronger effect = lower value 1.06 | locus YPL055C, strain LGE1, stronger effect = lower value 0.872 | locus YPL241C, strain CIN2, stronger effect = lower value 1.08 | locus YPR135W, strain CTF4, stronger effect = lower value 0.892

O=[N+]([O-])c1cc(C(F)(F)F)ccc1Sc1n[nH]c(-c2cc(Cl)cc(Cl)c2)n1
inactive: locus YAR019C, strain CDC15, stronger effect = lower value 0.925 | locus YBL105C, strain PKC1, stronger effect = lower value 0.954 | locus YBR135W, strain CKS1, stronger effect = lower value 0.951 | locus YBR136W, strain MEC1, stronger effect = lower value 0.936 | locus YBR160W, strain CDC28, stronger effect = lower value 0.935 | locus YDL017W, strain CDC7, stronger effect = lower value 0.95 | locus YDL028C, strain MPS1, stronger effect = lower value 0.917 | [1] 0.987 | locus YDL108W, strain KIN28, stronger effect = lower value 0.94 | locus YDL132W, strain cdc53, stronger effect = lower value 0.937 | locus YDR052C, strain DBF4, stronger effect = lower value 0.944 | locus YDR054C, strain cdc34, stronger effect = lower value 0.896 | locus YDR226W, strain ADK1, stronger effect = lower value 0.943 | locus YFL009W, strain cdc4, stronger effect = lower value 0.909 | locus YFL029C, strain CAK1, stronger effect = lower value 0.929 | locus YFR003C, strain YPI1, stronger effect = lower value 0.954 | locus YFR028C, strain CDC14, stronger effect = lower value 0.933 | locus YIL147C, strain SLN1, stronger effect = lower value 0.929 | locus YJL128C, strain PBS2, stronger effect = lower value 0.811 | locus YJR016C, strain ILV3, stronger effect = lower value 0.939 | locus YKL193C, strain SDS22, stronger effect = lower value 0.94 | locus YMR001C, strain CDC5, stronger effect = lower value 0.925 | locus YMR277W, strain FCP1, stronger effect = lower value 0.926 | locus YNL006W, strain LST8, stronger effect = lower value 0.931 | locus YNL161W, strain CBK1, stronger effect = lower value 0.949 | locus YNL207W, strain RIO2, stronger effect = lower value 0.948 | locus YNL222W, strain SSU72, stronger effect = lower value 0.935 | locus YOL078W, strain AVO1, stronger effect = lower value 0.943 | locus YOR329C, strain SCD5, stronger effect = lower value 0.939 | locus YPL209C, strain IPL1, stronger effect = lower value 0.948 | locus YPR025C, strain CCL1, stronger effect = lower value 0.952 | locus YPR106W, strain ISR1, stronger effect = lower value 0.944 | locus YPR111W, strain DBF20, stronger effect = lower value 0.908 | strain NNK1, stronger effect = lower value 0.917 | strain TSCII, stronger effect = lower value 0.919
active: locus YDL214C, strain PRR2, stronger effect = lower value 0.537 | locus YDR477W, strain SNF1, stronger effect = lower value 0.578 | locus YER123W, strain YCK3, stronger effect = lower value 0.329 | locus YER133W, strain GLC7, stronger effect = lower value 0.716 | locus YFR019W, strain FAB1, stronger effect = lower value 0.207 | locus YGR040W, strain KSS1, stronger effect = lower value 0.678 | locus YGR052W, strain FMP48, stronger effect = lower value 0.541 | locus YGR092W, strain DBF2, stronger effect = lower value 0.129 | [2] 0.147 | locus YHR079C, strain IRE1, stronger effect = lower value 0.131 | locus YHR082C, strain KSP1, stronger effect = lower value 0.231 | locus YHR205W, strain SCH9, stronger effect = lower value 0.472 | locus YJL095W, strain BCK1, stronger effect = lower value 0.228 | locus YJL157C, strain FAR1, stronger effect = lower value 0.15 | locus YJR066W, strain TOR1 (second series), stronger effect = lower value 0.203 | locus YJR066W, strain TOR1, stronger effect = lower value 0.16 | locus YKL048C, strain ELM1, stronger effect = lower value 0.298 | locus YKL067W, strain YNK1, stronger effect = lower value 0.426 | locus YKL101W, strain HSL1, stronger effect = lower value 0.201 | locus YKL203C, strain TOR2, stronger effect = lower value 0.601 | locus YLR113W, strain HOG1, stronger effect = lower value 0.223 | locus YLR133W, strain CKI1, stronger effect = lower value 0.164 | locus YLR403W, strain SFP1, stronger effect = lower value 0.602 | locus YML070W, strain DAK1, stronger effect = lower value 0.293 | locus YMR205C, strain PFK2 (second series), stronger effect = lower value 0.399 | locus YNL020C, strain ARK1, stronger effect = lower value 0.133 | locus YNL183C, strain NPR1, stronger effect = lower value 0.497 | locus YNL307C, strain MCK1 (second series), stronger effect = lower value 0.14 | locus YOL136C, strain PFK27, stronger effect = lower value 0.194 | locus YOR061W, strain CKA2, stronger effect = lower value 0.164 | locus YOR119C, strain RIO1, stronger effect = lower value 0.673 | locus YOR231W, strain MKK1, stronger effect = lower value 0.155 | locus YPL031C, strain PHO85, stronger effect = lower value 0.32 | locus YPL153C, strain RAD53, stronger effect = lower value 0.26 | locus YPL204W, strain HRR25, stronger effect = lower value 0.255 | locus YPL256C, strain CLN2, stronger effect = lower value 0.166
